Assay outcomes (PubChem)
Rows were chosen to be rich in hits. Some 6.6% of all compounds tested hit in one or more screens of this group.
HT1080 IDH1KD tx: qHTS for induction of synthetic lethality in tumor cells producing 2HG: qHTS for the HT-1080-IDH1KD cell line | HT-1080 IDH1 knockdown viability, ATP luminescence, 48 h | Potency, µM (highest dose often 46.1 µM), usual class: cytotoxic | 2% of 360,000 active
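Assay cells: HT-1080 with IDH1 knockdown, 750 per well, RPMI/5% FBS. Exposure: 48 h at 37 °C following 2 h pre-incubation. Read: CellTiter-Glo luminescence; fitted concentration-response, curve class assigned.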
HT1080-NT tox: qHTS for induction of synthetic lethality in tumor cells producing 2HG: qHTS for the HT-1080-NT fibrosarcoma cell line | 1.6% of 360,000 active | HT-1080-NT fibrosarcoma viability, CellTiter-Glo ATP luminescence, 48 h | Potency, µM (titrated, usually from 46.1 µM), usual class: cytotoxic;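 also: NT is the 2HG producing partner of a matched IDH1 knockdown line; nearly all actives have a fitted effect of over 55% in size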
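Read-out is CellTiter-Glo luminescence after 10 minutes at room temperature, following 48 hours' compound treatment of HT-1080-NT cells (750 cells/well, RPMI, 5% FBS, 37 degrees C).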
KB-V1 MDR tox: qHTS assay for MDR1-selective chemotherapeutics: Primary screen using the drug-selected MDR subline cells KB-V1; 3.4% of 400,000 active; KB-V1 MDR cells viability, CellTiter-Glo, 72 h; Potency, µM (doses to about 46.1 µM), actives largely listed as cytotoxic; also: nearly all actives have a fitted effect of over 60% in size
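Luminescent ATP read-out (CellTiter-Glo, 10 min) measures survival of drug-selected KB-V1 MDR cells after 72 h, 37 degrees C compound exposure. Medium: phenol-red-free DMEM, 10% FBS. Values from fitted concentration-response curves.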
HepG2 viability: qHTS for Inhibitors of TGF-b: Cytotox Counterscreen | HepG2 CAGA-GFP viability, ATP luminescence, 18 h | Potency, µM (series often up to 46.1 µM), usual class: cytotoxic | 0.76% of 410,000 active
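CellTiter-Glo luminescence gave cytotoxicity after 18 hours at 37 degrees C. The cells were HepG2 CAGA-GFP in 1% FBS DMEM, stimulated with 500 pg/mL TGF-beta after compound addition. %Activity was normalised to no-cell wells (complete cell-killing) and DMSO (no toxicity), and curves were fitted and classified.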
TGFb SMAD3 inh: qHTS for Inhibitors of TGF-b; HepG2 CAGA-GFP TGF-b/SMAD3 reporter, GFP fluorescence, 18 h; TGF-beta stimulated, 500 pg/mL final; Potency, µM (doses to about 46.1 µM), most hits filed as inhibitors; 1.2% of 410,000 active; AID 588855, 2011; also: nearly all actives have a fitted effect of over 65% in size
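Read-out: total well GFP (ex488/em500-530) summed from mean per-cell fluorescence. Cells: HEPG2 CAGA-GFP, 1% FBS DMEM, 18 h at 37 degrees C with 500 pg/mL final TGF-beta. Unstimulated wells served as the full-inhibition control; stimulated DMSO wells = 0%.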
KB-3-1 tox: qHTS assay for MDR1-selective chemotherapeutics: Primary screen using the parental adenocarcinoma cell KB-3-1; KB-3-1 viability, CellTiter-Glo ATP luminescence, 72 h; Potency, µM (titrated, usually from 46.1 µM), actives largely listed as cytotoxic; 1.4% of 400,000 active; also: nearly all actives have a fitted effect of over 60% in size
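Cytotoxicity measured as CellTiter-Glo luminescence after 72 h at 37 C. Compound titrations were pinned onto drug-naive KB-3-1 parental adenocarcinoma cells grown in DMEM with 10% FBS, and normalized data fitted to concentration-response curves.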
Hits are given with their value; 0 = inactive; ? = inconclusive; - = no result shown. Calls follow the shape of the dose curve; as a rule, active = well fitted curve in the direction sought with a large enough effect; inconclusive = small, poorly fitted or top-dose-only effect, or another doubt; inactive = no such curve, though single readings can be large; an effect the other way counts as inactive or inconclusive.

SMILES | HT1080 IDH1KD tx | HT1080-NT tox | KB-V1 MDR tox | HepG2 viability | TGFb SMAD3 inh | KB-3-1 tox
Cc1ccc(S(=O)(=O)N(C)C)cc1NC(=S)NC(=O)C12CC3CC(CC(C3)C1)C2 | 0 | 0 | ? | 0 | 0 | 3.3µM
COCCCNC(=O)c1ccc(-n2nc(C(F)(F)F)cc2-c2cccs2)cc1 | 0 | 0 | ? | 0 | 0 | 0
CCOc1ccc(-c2nc(CSCC(=O)N3CCN(c4ccc(F)cc4)CC3)c(C)o2)cc1 | - | - | 0 | 0 | 0 | 0
Cc1cc(C)nc(NC2=NCC(=O)N2c2cccc(Cl)c2)n1 | 0 | 0 | 21µM | 0 | ? | 0
Oc1c(CN2CCN(c3ccccn3)CC2)cc(Cl)c2cccnc12 | ? | ? | 5.2µM | 0 | ? | ?
O=C(COc1ccc(/C=N/NC(=O)C(=O)N2CCCCCC2)cc1)Nc1ccccc1Cl | 0 | 0 | 18µM | 0 | 0 | 0
COc1ccc(NC(=O)Nc2nc(C(N)C3CCCCC3)cs2)cc1 (stereo not given) | ? | ? | 0 | 0 | ? | 0
CC(Oc1ccccc1)C(=O)Nc1ccc(OCc2cc(=O)n3ccsc3n2)cc1 (stereo not given) | - | - | 0 | 0 | 0 | 0
CC1CN(C(=O)c2ccccc2Nc2ccc(SC(F)F)cc2)CC(C)O1 (stereo not given) | 0 | 0 | ? | 0 | ? | 0
CSc1ccccc1NC(=O)CN1CCN(S(=O)(=O)c2ccccc2[N+](=O)[O-])CC1 | 0 | 0 | 3.7µM | 0 | ? | 0
Cc1ccc(-n2nc3c(N4CCC(C(=O)NCc5cccc(F)c5)CC4)nnc(C)c3c2C)cc1 | ? | ? | 0 | 0 | 15.8µM | 0
COc1ccc(CCNC(=O)c2ccc3c(c2)CCN3S(=O)(=O)c2ccc(Cl)cc2)cc1 | - | - | ? | 0 | ? | 0
Cc1cc(Nc2cccc(C(F)(F)F)c2)nc2ccc(NC(=O)c3cccc(Cl)c3)cc12 | - | - | 0 | 13µM | ? | ?
CC1CCc2c(sc(NC(=O)Cc3ccccc3)c2C(=O)Nc2ccc(Cl)cc2)C1 (stereo not given) | - | - | - | 0 | 0 | -
CCOC(=O)Cn1c(=O)n(CC2CCCO2)c2nc(-c3ccc(CC)cc3)nc(C(N)=O)c21 (stereo not given) | - | - | ? | 0 | 0 | 0
Cc1ccc2c(CC(=O)Nc3ccc(S(=O)(=O)N4CCCCC4)cc3)coc2c1 | - | - | 0 | 0 | ? | 0
CCCN(CCC)C(=O)Cn1c(=O)n(Cc2ccc(C(=O)NCCc3ccc(Cl)cc3)cc2)c(=O)c2ccccc21 | - | - | 0 | 0 | 0 | 0
COCCn1c(SCC(=O)N2CCCCC2)nc2ccccc2c1=O | 0 | 0 | 4.11µM | 0 | 0 | 0
O=[N+]([O-])c1ccc(N2CCN(S(=O)(=O)c3ccccc3)CC2)cc1 | 0 | 0 | 4.6µM | 0 | 0 | ?
COc1cccc(N2CCN(CC(=O)Nc3ccc(S(=O)(=O)N4CCCCCC4)cc3)CC2)c1 | 0 | 0 | 21µM | 0 | 0 | 0
COCCCNC(=O)CSc1nc2nc(C)c(Cc3ccccc3Cl)c(C)n2n1 | - | - | 0 | 0 | 0 | 0
Cc1cccc(Nc2ccccc2C(=O)OCC(=O)NCc2ccco2)c1C | ? | 0 | 13µM | 0 | 0 | ?
COc1cc(NC(=O)CCC(=O)N2CCN(S(=O)(=O)c3ccc(C)cc3)CC2)cc(OC)c1 | 0 | 0 | 18µM | 0 | 0 | 0
CC1CCN(S(=O)(=O)c2ccc3c(c2)c(=O)c(C(=O)N2CCN(c4cccc(Cl)c4)CC2)cn3C)CC1 | - | - | 0 | 0 | 0 | 0
Cc1ccc(NC(=O)c2cccc(OCc3c(C)noc3C)c2)cc1S(=O)(=O)Nc1ccccc1Cl | 0 | 0 | 7.3µM | 0 | ? | 0
SMILES | HT1080 IDH1KD tx | HT1080-NT tox | KB-V1 MDR tox | HepG2 viability | TGFb SMAD3 inh | KB-3-1 tox
COc1ccc(CNc2ccc3c(c2)ncn3C)cc1OC | 16.4µM | 16.4µM | ? | 0 | 0 | ?
O=C(CCNS(=O)(=O)c1cccs1)N1CCN(c2cccc(C(F)(F)F)c2)CC1 | 0 | 0 | 16.4µM | 0 | 0 | 0
O=C(N/N=C/c1c(O)n(Cc2ccccc2)c(=O)c2ccccc12)c1cccnc1 | 15µM | 13µM | ? | 0 | 0 | 18µM
CSCCC(NS(=O)(=O)c1ccc(C)cc1)C(=O)N1CCCCCCC1 (stereo not given) | 0 | 0 | 16.4µM | 0 | 0 | 0
O=S(=O)(c1ccc(Br)s1)N1CCN(c2cccc(C(F)(F)F)c2)CC1 | - | - | 0 | 0 | 0 | 0
Cc1ccc(C)c(C(=O)CSc2nc3cc(C(=O)NC4CCCC4)ccc3c(=O)n2CC2CCCO2)c1 (stereo not given) | - | - | ? | 0 | 0 | ?
COc1ccc(N(C)C(=O)CCn2cnc3onc(-c4ccc(F)cc4)c3c2=O)c(OC)c1 | - | - | ? | 0 | 0 | 0
COc1cc(CN(CC2CCCO2)C(=O)c2ccc(F)cc2)cc(OC)c1OC (stereo not given) | - | - | - | 0 | 0 | -
O=[N+]([O-])c1ccc(/C=N/Nc2nc(N3CCCCC3)nc(N3CCCCC3)n2)cc1 | 0 | 0 | 0 | 0 | 0 | 0
CCOC(=O)c1ccccc1Nc1nc2ccc(C)cc2n2nnnc12 | - | - | 0 | 0 | 0 | 0
O=C1c2ccccc2/C(=C\c2ccc3[nH]ccc3c2)N1c1ccccc1 | 0 | 0 | 0 | 0 | 0 | 0
O=C(CCc1nc2ccccc2c(=O)[nH]1)NCc1ccco1 | 0 | 0 | ? | 0 | 0 | ?
CCOC(=O)COc1cccc2c(=O)n(CC(=O)NCCc3ccccc3)ccc12 | 0 | 0 | 0 | 0 | 0 | 0
Cc1cc(NC(=O)COC(=O)c2ccc(OC(F)(F)F)cc2)no1 | 0 | 0 | 0 | 0 | 0 | 0
S=C1Nc2ccccc2CS1 | 0 | 0 | 0 | 0 | 0 | 0
COC(=O)/C=C/c1ccccc1S(=O)(=O)N(Cc1ccccc1)Cc1ccco1 | 4.6µM | 4.6µM | 7.3µM | 0 | ? | 3.3µM
S=C(NCCN1CCOCC1)N1CCN(c2cccc(Cl)c2)CC1 | 0 | 0 | 4.6µM | 0 | 0 | ?
Cc1nc2ccccc2cc1OCc1ccc(Cl)cc1 | 0 | 0 | 1.84µM | 0 | 0 | 2.59µM
O=C(CCN1C(=O)c2ccccc2Sc2ncccc21)Nc1ccc(F)cc1 | - | - | - | 0 | ? | -
